Measurements from PubChem BioAssay.
Activity calls are given as the source filed them.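 How the source made its calls, unless noted: active means compounds whose cell count with miR-34 switched on is under 0.7 times the count with it off; inactive means the rest.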

Key:
[1] = viability loss with induced miR-34 in A549 – imaging, A549 dox-inducible miR-34, nuclei and caspase counts, primary screen (AID 1347080); conditions: A549 miR-34 inducible, Hoechst nuclei count, 48 h
[2] = MELAS cybrid and Rieske KO viability enhancers – cell-based, MELAS cybrids, Rieske KO mouse fibroblasts, CellTiter-Glo, primary screen (AID 1508586;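 active means mean z-score across replicates of 1.96 or higher in either the MELAS or the Rieske mutant cell line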;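 further: z relative to plate mean and SD of compound and empty wells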); conditions: low glucose
[3] = stronger effect = lower value, cell number ratio, induced over uninduced
[4] = measured here: relative caspase fold change +Dox/-Dox
[5] = measured here: total cells with miR-34 induction, stronger effect = lower value
[6] = measured here: total cells without miR-34 induction
[7] = MELAS cybrid survival, CellTiter-Glo 48 h, stronger effect = higher value
[8] = Rieske KO mouse fibroblast survival, CellTiter-Glo 72 h
Further: test concentration not given here.

| SMILES | fold change [1, 3] | fold change [1, 4] | cell count [1, 5] | cell count [1, 6] | z-score [2, 7] | z-score [2, 8] |
| --- | --- | --- | --- | --- | --- | --- |
| C[C@@]12CCC3=C4CCC(=O)C=C4CC[C@H]3[C@@H]1CC[C@@]2(O)CC#N | 0.908 (inactive) | 0.868 | 7270 | 8010 | -0.385 (inactive) | 0.301 |
| Nc1cc(F)ccc1NC(=O)C=Cc1cnn(CC=Cc2ccccc2)c1 | 0.91 (inactive) | 0.53 | 6990 | 7680 | -0.402 (inactive) | -2.77 |
| C[C@]12CCC(=O)C=C1[C@@H]1C[C@@H]1[C@H]1[C@@H]3[C@@H]4C[C@@H]4[C@]4(CCC(=O)O4)[C@@]3(C)CC[C@H]12 | 0.956 (inactive) | 0.848 | 6880 | 7200 | -0.459 (inactive) | 0.378 |
| CC(O)[C@@H]1C(=O)N2C(C(=O)O)=C(SC3CNC(CNS(N)(=O)=O)C3)C(C)[C@@H]12 (some centres not stated) | 0.983 (inactive) | 0.831 | 7900 | 8030 | -0.367 (inactive) | -0.0647 |
| C[C@]12CC[C@H]3c4ccc(O)cc4CC[C@H]3[C@@H]1CCC2OC(=O)CCC1CCCC1 (some centres not stated) | 0.984 (inactive) | 0.876 | 8050 | 8180 | -0.17 (inactive) | -0.155 |
| CCC(C)C(=O)OC1CC(O)C=C2C=CC(C)C(CCC(O)CC(O)CC(=O)O)[C@H]21 (some centres not stated) | 0.937 (inactive) | 0.958 | 7720 | 8230 | 0.0242 (inactive) | -0.0533 |
| CC(NC(=O)C(O)c1cc(F)cc(F)c1)C(=O)NC1C(=O)N(C)c2ccccc2-c2ccccc21 (configuration not stated) | 0.896 (inactive) | 0.875 | 8040 | 8970 | -0.323 (inactive) | 1.18 |
| CC(=O)O[C@]12COC1CC(O)[C@]1(C)C(=O)C(O)C3=C(C)C(OC(=O)C(O)C(NC(=O)OC(C)(C)C)c4ccccc4)C[C@](O)(C(OC(=O)c4ccccc4)C21)C3(C)C (some centres not stated) | 1.04 (inactive) | 0.7 | 2320 | 2220 | 6.54 (active) | -0.0789 |
| OCC1OC(OCCc2ccc(O)cc2)C(O)C(O)C1O (configuration not stated) | 0.962 (inactive) | 0.762 | 10000 | 10400 | -0.35 (inactive) | 0.467 |
| C[C@]12CC[C@H]3c4ccc(O)cc4CC[C@H]3[C@@H]1CC(O)C2O (some centres not stated) | 0.884 (inactive) | 0.677 | 8910 | 10100 | -0.421 (inactive) | -0.251 |
| Cc1cn(C2OC(CO)C(O)C2F)c(=O)[nH]c1=O (configuration not stated) | 0.93 (inactive) | 0.942 | 9750 | 10500 | -0.347 (inactive) | 0.612 |
| COC(=O)C(CCCN=C(N)N)NS(=O)(=O)c1ccc(C)cc1 (configuration not stated) | 0.92 (inactive) | 0.589 | 8520 | 9260 | -0.296 (inactive) | 0.752 |
| COc1ccc(CNCc2cccc3ccccc23)cc1 | 0.918 (inactive) | 0.638 | 8220 | 8960 | -0.404 (inactive) | -0.0397 |
| C=C1CC[C@H]2[C@@](C)(CCC(O)[C@@]2(C)CO)C1CC=C1C(=O)OCC1O (some centres not stated) | 0.97 (inactive) | 0.896 | 6090 | 6280 | -0.657 (inactive) | -0.629 |
| CC(CCC(=O)O)C1CC[C@H]2[C@@H]3CC(O)[C@@H]4CC(O)CC[C@]4(C)[C@@H]3CC[C@]12C (some centres not stated) | 0.928 (inactive) | 0.729 | 9520 | 10300 | -0.299 (inactive) | 0.38 |
| C#CCC(c1nc2cc(Cl)ccc2c(=O)n1Nc1ccccc1)N(CCCN)C(=O)c1cccc(Cl)c1F (configuration not stated) | 0.689 (active) | 0.42 | 882 | 1280 | 1.61 (inactive) | 0.152 |
| COc1cc(C2Oc3cc(C4Oc5cc(O)cc(O)c5C(=O)C4O)ccc3OC2CO)ccc1O (configuration not stated) | 0.923 (inactive) | 0.695 | 9600 | 10400 | -0.412 (inactive) | 0.872 |
| C=C1C(=CC=C2CCC[C@]3(C)C(C(C)CCCC(C)(C)O)CC[C@@H]23)CC(O)CC1O (some centres not stated) | 0.915 (inactive) | 1.06 | 6550 | 7160 | -0.468 (inactive) | 0.543 |
| O=C(c1cn(Cc2cncn2Cc2ccc(Br)cc2)cc1-c1cccc2ccccc12)N1CCOCC1 | 0.999 (inactive) | 0.553 | 3260 | 3270 | -0.128 (inactive) | -1.26 |
| COC(=O)NC(C(=O)N1CCCC1c1ncc(-c2ccc(-c3ccc(-c4cnc(C5CCCN5C(=O)C(NC(=O)OC)C(C)C)[nH]4)cc3)cc2)[nH]1)C(C)C (configuration not stated) | 0.912 (inactive) | 0.711 | 6220 | 6830 | 1.19 (inactive) | 0.581 |
| O=C(O)CCCCC1SC[C@@H]2NC(=O)N[C@H]12 (some centres not stated) | 0.883 (inactive) | 0.431 | 8160 | 9250 | -0.0238 (inactive) | -0.137 |
| CCc1cnn2c(NCc3ccc[n+]([O-])c3)cc(N3CCCCC3CCO)nc12 (configuration not stated) | 1.13 (inactive) | 0.956 | 1750 | 1550 | 1.14 (inactive) | -3.25 |
